Our source for the growth inhibition, inhibition and outcome values is PubChem BioAssay.

A number with no mark means an inactive call. For some of these results: Entries with a potency or affinity are not part of this list. The source made the active and inactive calls. Unless noted, how the calls were made is not given here.

The nature of assay [1]: antimalarial activity against Dd2 strain (AID 2302;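 active means growth inhibition above 50% at the single 2 µM test dose, taken to imply half-maximal potency below 2 µM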;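 further: 0% = DMSO untreated growth and 100% = chloroquine plus artemisinin killed control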). Conditions: P. falciparum Dd2 in RBCs, LDH growth readout, 72 h; at 2 µM; active compounds read high.
A short description of assay [2]: human hepatoma cell viability loss – ATP luminescence, cytotoxicity control for P. falciparum antimalarial project, primary screen (AID 2303;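 active means inhibition above 50%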;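 further: 0% = DMSO wells and 100% = digitonin-killed cells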). The following applies: HepG2 viability, 24-48 h, at 10 µM, active compounds read high.
The target of assay [3] is L-lactate dehydrogenase (Plasmodium falciparum (isolate CDC / Honduras)) (UniProt Q27743). In words: PfLDH activity inhibition – cell lysate, 3D7 strain, counter-screen for P. falciparum growth inhibition project (AID 2304).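 Further: 0% = vehicle and 100% = reference inhibitor.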 Conditions: P. falciparum 3D7 crude extract, LDH APAD/NBT absorbance; at 2 µM; active compounds read high.
Assay [4] in a line: inhibition of 3D7 malaria parasite growth – strain 3D7 (AID 2306).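 Further: 0% = DMSO wells and 100% = chloroquine plus artemisinin control wells.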 The following applies: P. falciparum 3D7 erythrocytic growth, LDH absorbance, 72 h; at 2 µM; active compounds read high.
The target in assay [5] is Calcium-dependent protein kinase 1 (Plasmodium falciparum (isolate 3D7)) (UniProt P62344). In words: PfCDPK1 kinase inhibitors, biochemical, TCAMS library (AID 1159585; cut-off not given, nearly all actives have IC50 up to about 0.98 µM;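 further: inhibitors leave more ATP so luminescence rises with inhibition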). The following applies: recombinant PfCDPK1, Kinase-Glo ATP depletion luminescence. (In general: Kinase-Glo reads ATP consumption through a luciferase reaction.)
Assay [6] addresses Plasmodium falciparum protein kinase 6 (PK6, PF3D7_1337100) (UniProt Q8IDW1). The experiment in a line: PfPK6 kinase inhibitors, biochemical, TCAMS library (AID 1159586). The following applies: recombinant PfPK6, Kinase-Glo ATP depletion luminescence.
The target in assay [7] is Protein kinase 7 (PK7), Plasmodium falciparum 3D7 (PF3D7_0213400) (UniProt Q7YTF7). The experiment in a line: inhibition of Plasmodium PK7 catalytic activity – biochemical, TCAMS antimalarial set, Kinase-Glo luminescence (AID 1159587). Conditions: recombinant PfPK7, Kinase-Glo ATP depletion luminescence.
Assay [8] has as its target Calcium-dependent protein kinase 4 (Plasmodium falciparum (isolate 3D7)) (UniProt Q8IBS5). The experiment in a line: PfCDPK4 kinase inhibitors, biochemical, TCAMS library (AID 1159588; cut-off not given, nearly all actives have IC50 up to about 0.91 µM). The following applies: recombinant PfCDPK4, Kinase-Glo ATP depletion luminescence.

Chain of Calcium-dependent protein kinase 4 (Plasmodium falciparum (isolate 3D7)) (Q8IBS5 whole entry, looked up): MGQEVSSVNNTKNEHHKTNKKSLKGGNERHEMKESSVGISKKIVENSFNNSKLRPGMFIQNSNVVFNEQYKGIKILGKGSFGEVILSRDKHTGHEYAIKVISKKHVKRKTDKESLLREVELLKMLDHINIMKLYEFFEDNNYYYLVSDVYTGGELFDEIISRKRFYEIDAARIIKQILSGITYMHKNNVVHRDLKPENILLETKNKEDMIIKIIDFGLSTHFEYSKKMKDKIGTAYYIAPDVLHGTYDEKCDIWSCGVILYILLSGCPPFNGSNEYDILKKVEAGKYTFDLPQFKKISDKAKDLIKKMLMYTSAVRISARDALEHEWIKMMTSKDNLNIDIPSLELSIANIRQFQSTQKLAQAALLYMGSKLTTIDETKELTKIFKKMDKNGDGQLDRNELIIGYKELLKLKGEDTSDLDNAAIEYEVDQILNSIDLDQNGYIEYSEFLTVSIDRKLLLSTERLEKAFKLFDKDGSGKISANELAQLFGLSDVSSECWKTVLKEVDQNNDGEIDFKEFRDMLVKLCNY
Chain of Protein kinase 7 (PK7), Plasmodium falciparum 3D7 (PF3D7_0213400) (Q7YTF7 1-343): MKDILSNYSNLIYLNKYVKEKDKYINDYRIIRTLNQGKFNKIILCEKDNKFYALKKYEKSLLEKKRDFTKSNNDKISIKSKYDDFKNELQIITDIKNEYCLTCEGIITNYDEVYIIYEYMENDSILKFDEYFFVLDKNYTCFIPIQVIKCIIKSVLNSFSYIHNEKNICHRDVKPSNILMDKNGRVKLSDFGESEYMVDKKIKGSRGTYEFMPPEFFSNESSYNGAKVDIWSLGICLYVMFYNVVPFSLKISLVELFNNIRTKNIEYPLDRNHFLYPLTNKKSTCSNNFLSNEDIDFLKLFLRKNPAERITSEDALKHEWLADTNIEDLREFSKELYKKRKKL
Chain of L-lactate dehydrogenase (Plasmodium falciparum (isolate CDC / Honduras)) (Q27743 whole entry, looked up): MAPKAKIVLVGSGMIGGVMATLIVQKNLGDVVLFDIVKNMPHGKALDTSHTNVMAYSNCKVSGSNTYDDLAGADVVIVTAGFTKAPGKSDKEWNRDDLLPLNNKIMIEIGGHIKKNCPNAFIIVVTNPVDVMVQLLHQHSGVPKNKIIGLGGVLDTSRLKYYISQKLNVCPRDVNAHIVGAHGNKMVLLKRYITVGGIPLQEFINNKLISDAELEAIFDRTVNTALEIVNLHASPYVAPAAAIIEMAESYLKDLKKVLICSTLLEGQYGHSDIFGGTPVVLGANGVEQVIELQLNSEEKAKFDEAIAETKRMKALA
Chain of Calcium-dependent protein kinase 1 (Plasmodium falciparum (isolate 3D7)) (P62344 whole entry, looked up): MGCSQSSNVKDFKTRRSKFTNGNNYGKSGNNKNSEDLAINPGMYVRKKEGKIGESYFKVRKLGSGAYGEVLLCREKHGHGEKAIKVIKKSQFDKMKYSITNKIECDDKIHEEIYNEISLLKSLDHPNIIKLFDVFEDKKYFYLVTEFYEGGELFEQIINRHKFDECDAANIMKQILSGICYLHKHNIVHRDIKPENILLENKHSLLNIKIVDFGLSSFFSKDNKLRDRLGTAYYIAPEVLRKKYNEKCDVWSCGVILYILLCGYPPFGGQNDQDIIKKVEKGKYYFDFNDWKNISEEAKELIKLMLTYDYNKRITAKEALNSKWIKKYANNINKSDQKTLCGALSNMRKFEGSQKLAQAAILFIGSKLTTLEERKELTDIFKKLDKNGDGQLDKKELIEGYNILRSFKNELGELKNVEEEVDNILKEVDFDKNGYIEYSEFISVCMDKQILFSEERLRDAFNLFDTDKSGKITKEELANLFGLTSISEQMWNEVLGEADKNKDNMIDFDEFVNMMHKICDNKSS
Chain of Plasmodium falciparum protein kinase 6 (PK6, PF3D7_1337100) (Q8IDW1 1-305): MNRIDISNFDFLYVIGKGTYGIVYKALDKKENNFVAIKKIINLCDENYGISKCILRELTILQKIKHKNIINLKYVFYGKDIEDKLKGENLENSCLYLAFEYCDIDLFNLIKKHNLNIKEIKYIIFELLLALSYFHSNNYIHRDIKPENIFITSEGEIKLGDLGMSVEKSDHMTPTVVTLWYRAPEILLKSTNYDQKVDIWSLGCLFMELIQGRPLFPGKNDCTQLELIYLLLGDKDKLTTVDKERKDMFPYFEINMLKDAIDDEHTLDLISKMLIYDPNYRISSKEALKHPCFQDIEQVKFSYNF

By inhibition is commonly meant the drop in the measured response relative to a control, in per cent. Consider `O=C(Nc1ccc(F)cc1)NC1CCN(CCCCCNC(=O)[C@@H]2C[C@H]2c2ccc(Cl)c(Cl)c2)CC1`, for which the growth inhibition in assay [1] was 20%; in assay [4], 101% (active). In addition, the inhibition in assay [2] is 46%; in assay [3] it was -2%. The outcome in assay [5], in assay [6], in assay [7] and in assay [8] was inactive.

Regarding `COC(=O)Nc1cc(C(F)(F)F)ccc1N1CCC(CNS(=O)(=O)c2ccc(OC)cc2)CC1`, the growth inhibition in assay [1] is 95% (active); in assay [4], 99% (active). Besides, the inhibition in assay [2] was 13%; in assay [3] it was 0%. Besides, the outcome in assay [5], in assay [6], in assay [7] and in assay [8] was inactive.

As to `CC1CCN(Cc2c(O)ccc3c(=O)c(-c4nc5ccccc5s4)c(N)oc23)CC1`, the growth inhibition in assay [1] was 99% (active); in assay [4] it was 98% (active). Besides, the inhibition in assay [2] is 2%; in assay [3], -6%. Also, the outcome in assay [5], in assay [6], in assay [7] and in assay [8] was inactive.

As to `CC(C)[C@H]1CC[C@H](C)C[C@@H]1OC(=O)N[C@@H](Cc1ccc(O)cc1)C(=O)NC1CCN(Cc2ccc(OCCCN(C)C)cc2)C1` (stereo not given in full), the growth inhibition in assay [1] is 64% (active); in assay [4] it was 99% (active). The inhibition was 27% in assay [2] and 4% in assay [3]. Moreover, the outcome in assay [5], in assay [6], in assay [7] and in assay [8] was inactive.

Consider `O=c1cc(NCCCNCc2cccc(OC(F)(F)C(F)F)c2)[nH]c2ccccc12`, for which the values for the growth inhibition in assay [1] and in assay [4] were 7% and 81% (active), respectively. Also, the inhibition in assay [2] is 6%; in assay [3], -5%. Also, the result in assay [5], in assay [6], in assay [7] and in assay [8] was inactive.

As for `O=C(Nc1cccc(Cl)c1)OC1CCCN2CCCCC12` (stereo not given), the values for the growth inhibition in assay [1] and in assay [4] were -4% and 85% (active), respectively. Further, the inhibition in assay [2] was 6%; in assay [3], 1%. The result in assay [5], in assay [6], in assay [7] and in assay [8] was inactive.

Consider `Cc1[nH]c(C)c(-c2cccc(-c3ccc(OC(F)(F)F)cc3)c2)c(=O)c1Br`, for which the values for the growth inhibition in assay [1] and in assay [4] were 96% (active) and 97% (active), respectively. Moreover, the inhibition in assay [2] was 45%; in assay [3] it was 0%. Further, the outcome in assay [5], in assay [6], in assay [7] and in assay [8] was inactive.

As to `O=C(NCC(CCN1CCC(c2c[nH]c3ccccc23)CC1)c1ccccc1)Nc1ccc(Cl)c(Cl)c1` (stereo not given), the values for the growth inhibition in assay [1] and in assay [4] were 53% (active) and 101% (active), respectively. For the same compound, the inhibition in assay [2] was 46%; in assay [3], 5%. The result in assay [5], in assay [6], in assay [7] and in assay [8] was inactive.

For the compound `CN(C)Cc1ccc(-c2cc3c(-c4ccc(CN(C)C)cc4)ccnc3[nH]2)cc1`, the growth inhibition is 96% (active) in assay [1] and 100% (active) in assay [4]. The inhibition in assay [2] was 86% (active); in assay [3], 0%. Also, the result in assay [5], in assay [6], in assay [7] and in assay [8] was inactive.

Consider `COc1ccc(OC)c(Cc2cnc3nc(N)nc(N)c3c2C)c1`, for which the growth inhibition in assay [1] is 97% (active); in assay [4], 92% (active). Further, the inhibition in assay [2] was 68% (active); in assay [3], 5%. The outcome in assay [5], in assay [6], in assay [7] and in assay [8] was inactive.

On to `O=C(/C=C/c1ccc(Cl)c(Cl)c1)NCCCCCN1CCC(NC(=O)Nc2ccc(Br)cc2)CC1`, for which the results for the growth inhibition in assay [1] and in assay [4] were 7% and 101% (active), respectively. Also, the inhibition in assay [2] was 36%; in assay [3] it was -3%. For the same compound, the outcome in assay [5], in assay [6], in assay [7] and in assay [8] was inactive.

For the compound `CC(C)c1nc(N2CCN(C(=S)NCc3ccccc3)CC2)c(C#N)c2c1COC(C)(C)C2`, the figures for the growth inhibition in assay [1] and in assay [4] were 100% (active) and 99% (active), respectively. Further, the inhibition in assay [2] is -7%; in assay [3], 6%. In addition, the outcome in assay [5], in assay [6], in assay [7] and in assay [8] was inactive.

On to `NCC1CCCN1Cc1ccc(-c2ccc(-c3nc4ccccc4[nH]3)s2)cc1` (stereo not given), for which the results for the growth inhibition in assay [1] and in assay [4] were 97% (active) and 98% (active), respectively. For the same compound, the inhibition in assay [2] is 17%; in assay [3] it was -6%. The result in assay [5], in assay [6], in assay [7] and in assay [8] was inactive.

In the case of `Cc1ccc(CON2C(N)=NC(N)=NC2(C)C)cc1C`, the growth inhibition in assay [1] is 88% (active); in assay [4], 92% (active). For the same compound, the inhibition is 64% (active) in assay [2] and -9% in assay [3]. Further, the result in assay [5], in assay [6], in assay [7] and in assay [8] was inactive.

In the case of `COc1cccc2cc(C(=O)N[C@@H](CC(C)C)C(=O)N[C@H](/C=N/N3CCOC3=O)Cc3ccccc3)oc12`, the figures for the growth inhibition in assay [1] and in assay [4] were 70% (active) and 96% (active), respectively. The inhibition in assay [2] was 6%; in assay [3] it was -1%. The result in assay [5], in assay [6], in assay [7] and in assay [8] was inactive.

In the case of `Cc1cc(N2CCOCC2)nc(Nc2ccc(NC(=O)c3cccc4ccccc34)cc2)n1`, the figures for the growth inhibition in assay [1] and in assay [4] were 11% and 95% (active), respectively. Also, the inhibition in assay [2] was 44%; in assay [3], -1%. Further, the result in assay [5], in assay [6], in assay [7] and in assay [8] was inactive.

On to `Cc1nc2ccc3ccc(CNc4ccc(C#N)cc4)cc3c2c(=O)[nH]1`, for which the growth inhibition in assay [1] is 56% (active); in assay [4], 84% (active). Moreover, the inhibition in assay [2] was 55% (active); in assay [3], 8%. For the same compound, the result in assay [5], in assay [6], in assay [7] and in assay [8] was inactive.

Turning to `Cc1cccc2[nH]c(-c3ccc(-c4cccc(CNCc5cccc(N)c5)c4)cc3)nc12`, the growth inhibition was 87% (active) in assay [1] and 101% (active) in assay [4]. Moreover, the inhibition in assay [2] is 0%; in assay [3] it was -4%. Besides, the result in assay [5], in assay [6], in assay [7] and in assay [8] was inactive.

In the case of `c1ccc(-c2cc(NCCCCCCCCNc3cc(-c4ccccc4)nc4ccccc34)c3ccccc3n2)cc1`, the growth inhibition in assay [1] is 72% (active); in assay [4] it was 101% (active). Also, the inhibition in assay [2] is 36%; in assay [3], 1%. In addition, the outcome in assay [5], in assay [6], in assay [7] and in assay [8] was inactive.

In the case of `Oc1ccc(Cl)cc1CN1CCC2(CCCN(CC3CCC3)C2)C1` (stereo not given), the results for the growth inhibition in assay [1] and in assay [4] were 94% (active) and 100% (active), respectively. The inhibition in assay [2] is 5%; in assay [3] it was -2%. Also, the result in assay [5], in assay [6], in assay [7] and in assay [8] was inactive.
